Where “and” joins values, the source holds several entries; their conditions need not be identical. Equal values may be shown once. Hit rate of the full screen: of about 5,500 compounds, about 2,000 (36%) were called active. Inconclusive results (about 18%) are left out. Rule as the data show it: active = normalized growth mostly below about 0.91 (no sharp cut-off); inconclusive = no clear call, values can overlap the other calls; inactive = mostly above about 0.92. The list shows a part of the results.
Assay: chemical genetic growth profiling, strain panel (AID 1159580);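 also: tested at 20 µM; growth read once vehicle control cultures reached saturation at 30 °C; 1 = growth at the plate median or of vehicle wells; lower values mean less growth of the strain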
Settings: S. cerevisiae deletion strains, growth OD

Measured: normalized growth

Clc1ccc2c(c1)C(N1CCNCC1)=Nc1ccccc1O2
active: locus YAL021C, strain ccr4, active compounds read low 0.829 | locus YAL026C, strain drs2, active compounds read low 0.466 | locus YDR137W, strain rgp1, active compounds read low 1.32 [resistant] | locus YFR010W, strain ubp6, active compounds read low 0.88
inactive: locus YAL013W, strain DEP1, active compounds read low 0.984 and 1.02 | locus YAL030W, strain snc1, active compounds read low 0.978 | locus YAL040C, strain CLN3, active compounds read low 1.01 | locus YBL061C, strain skt5, active compounds read low 0.991 | locus YBR009C, strain hhf1, active compounds read low 0.963 | locus YBR021W, strain FUR4, active compounds read low 0.989 | locus YBR023C, strain chs3, active compounds read low 0.969 | locus YBR171W, strain sec66, active compounds read low 0.991 | locus YBR229C, strain ROT2, active compounds read low 0.952 | locus YBR231C, strain swc5, active compounds read low 0.994 | locus YBR279W, strain paf1, active compounds read low 0.968 | locus YCL011C, strain gbp2, active compounds read low 0.988 | locus YCL016C, strain dcc1, active compounds read low 0.979 | locus YCL029C, strain bik1, active compounds read low 0.986 | locus YCL069W, strain vba3, active compounds read low 0.969 | locus YCR088W, strain abp1, active compounds read low 0.994 | locus YDL005C, strain med2, active compounds read low 0.994 | locus YDL035C, strain GPR1, active compounds read low 0.972 | locus YDL040C, strain nat1, active compounds read low 1.01 | locus YDL074C, strain BRE1, active compounds read low 1.03 | locus YDL101C, strain DUN1, active compounds read low 0.991 | locus YDL134C, strain PPH21, active compounds read low 0.996 | locus YDL185W, strain tfp1, active compounds read low 0.986 | locus YDL192W, strain arf1, active compounds read low 0.99 | locus YDR001C, strain nth1, active compounds read low 0.992 | locus YDR069C, strain doa4, active compounds read low 0.901 | locus YDR101C, strain arx1, active compounds read low 0.995 | locus YDR150W, strain NUM1, active compounds read low 0.974 | locus YDR159W, strain sac3, active compounds read low 0.984 | locus YDR162C, strain NBP2, active compounds read low 0.988 | locus YDR195W, strain ref2 1.07 | locus YDR297W, strain sur2, active compounds read low 0.992 | locus YDR318W, strain mcm21, active compounds read low 0.993 | locus YDR334W, strain swr1, active compounds read low 0.957 | locus YDR335W, strain msn5, active compounds read low 0.975 | locus YDR388W, active compounds read low 0.98 | locus YDR392W, strain spt3, active compounds read low 1.06 | locus YDR502C, strain sam2, active compounds read low 0.959 | locus YEL003W, strain gim4, active compounds read low 0.996 | locus YEL037C, strain rad23, active compounds read low 0.968 | locus YEL061C, strain CIN8 (second series), active compounds read low 0.992 | locus YEL061C, strain CIN8, active compounds read low 0.984 | locus YER002W, strain NOP16, active compounds read low 0.998 | locus YER015W, strain faa2, active compounds read low 0.983 | locus YER016W, strain bim1, active compounds read low 0.993 | locus YER110C, active compounds read low 0.978 | locus YER111C, strain swi4, active compounds read low 0.984 | locus YER155C, strain BEM2 (second series), active compounds read low 0.992 | locus YER155C, strain BEM2, active compounds read low 1 | locus YER167W, strain BCK2, active compounds read low 0.994 | locus YGL078C, strain dbp3, active compounds read low 0.968 | locus YGL086W, strain mad1, active compounds read low 0.986 | locus YGL167C, strain pmr1, active compounds read low 0.974 | locus YGL173C, strain kem1, active compounds read low 0.928 | locus YGL227W, strain vid30, active compounds read low 0.985 | locus YGL240W, strain doc1, active compounds read low 0.975 | locus YGL248W, strain PDE1, active compounds read low 0.987 | locus YGL253W, strain hxk2, active compounds read low 0.989 | locus YGR078C, strain PAC10, active compounds read low 1 | locus YGR135W, strain pre9, active compounds read low 0.98 | locus YGR229C, strain SMI1, active compounds read low 0.937 | locus YGR252W, strain gcn5, active compounds read low 0.915 | locus YHR013C, strain ard1, active compounds read low 0.891 | locus YHR027C, strain rpn1, active compounds read low 0.989 | locus YHR030C, strain SLT2, active compounds read low 0.994 and 1.02 | locus YHR079C, strain IRE1 (second series), active compounds read low 0.986 | locus YHR079C, strain IRE1, active compounds read low 1.03 | locus YHR094C, strain hxt1, active compounds read low 0.998 | locus YHR129C, strain ARP1, active compounds read low 1 | locus YHR142W, strain chs7, active compounds read low 0.957 | locus YHR200W, strain rpn10, active compounds read low 0.992 | locus YIL066C, strain RNR3, active compounds read low 0.978 | locus YIL073C, strain SPO22, active compounds read low 1.05 | locus YIL125W, strain kgd1, active compounds read low 0.97 | locus YIR030C, strain dcg1, active compounds read low 0.986 | locus YJL092W, strain hpr5, active compounds read low 0.987 | locus YJL095W, strain BCK1 (second series), active compounds read low 0.965 | locus YJL095W, strain BCK1, active compounds read low 0.98 and 1.02 | locus YJL115W, strain asf1, active compounds read low 0.957 | locus YJL129C, strain trk1, active compounds read low 1.06 | locus YJL134W, strain LCB3, active compounds read low 0.985 | locus YJL154C, strain vps35, active compounds read low 0.97 | locus YJL164C, strain tpk1, active compounds read low 0.964 | locus YJL166W, strain qcr8, active compounds read low 0.984 | locus YJL168C, strain set2, active compounds read low 0.996 | locus YJL187C, strain SWE1 (second series), active compounds read low 1 | locus YJR043C, strain POL32, active compounds read low 1.02 | locus YJR066W, strain TOR1, active compounds read low 0.972 | locus YJR075W, strain HOC1, active compounds read low 1 | locus YKL009W, strain mrt4, active compounds read low 0.96

— PubChem BioAssay AID1159580 (chemical genetic matrix, 2015)
